{"source": "PubChem BioAssay (Tox21)", "note": "Results filed as inconclusive are left out. A call without a number means that no potency is given here. Active and inactive are the calls of the source. The call rests on the fitted dose curve; in most records, active means well fitted curve in the direction sought with a large enough effect in the repeat runs; inconclusive means weak or mixed curves; inactive means no such curve, though single readings can be large; an effect the other way counts as inactive or inconclusive.", "data": [{"tested_on": "not listed separately", "assay": "qHTS assay to identify small molecule agonists of the constitutive androstane receptor (CAR) signaling pathway - cell viability counter screen (AID 1224836); further: nearly all actives have a fitted effect of over 45% in size", "conditions": "HepG2-CYP2B6-hCAR viability, CellTiter-Fluor, 23 h, PK11195 added to every well; series mostly up to 92.4 µM", "outline": "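HepG2 cells stably carrying hCAR and a CYP2B6-2.2kb reporter were plated 4 h, then given compounds at 15 concentrations plus PK11195 (final 0.75 uM). After 23 h at 37 C, viability was read by CellTiter-Fluor fluorescence.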", "values": [{"molecule": "N#CCc1ccccc1[N+](=O)[O-]", "outcome": "inactive"}, {"molecule": "CN(C)CCOC(c1ccc(Cl)cc1)c1ccccn1", "note": "(stereo not drawn)", "outcome": "inactive"}, {"molecule": "NC(=S)Nc1cccc2ccccc12", "viability change, negative = cytotoxic": "-0.893% [at 8.39 µM] (inactive)"}, {"molecule": "CC(C)[N+](C)(C)CC(O)COc1cccc2ccccc12", "note": "(stereo not drawn)", "outcome": "inactive"}, {"molecule": "COc1cccc(OC)c1", "outcome": "inactive"}, {"molecule": "CCCc1ccc(N)cc1", "outcome": "inactive"}, {"molecule": "C=C(C)C(=O)NCCC[N+](C)(C)C", "outcome": "inactive"}, {"molecule": "Cc1ccc(N)cc1[N+](=O)[O-]", "outcome": "inactive"}, {"molecule": "Nc1cc(N)cc(C(=O)O)c1", "outcome": "inactive"}, {"molecule": "CC(CCO)CCCC(C)(C)O", "note": "(stereo not drawn)", "outcome": "inactive"}, {"molecule": "c1ccc2cnncc2c1", "outcome": "inactive"}, {"molecule": "CCCCCC[C@@H](CCC)C(=O)O", "outcome": "inactive"}, {"molecule": "CCCCOCC(C)OCC(C)O", "note": "(stereo not drawn)", "outcome": "inactive"}, {"molecule": "O=C(O)/C=C/c1ccc(/C=C/C(=O)O)cc1", "outcome": "inactive"}, {"molecule": "CCC(=O)c1cccc(Cl)c1", "outcome": "inactive"}, {"molecule": "CC(C)=CC(=O)O", "outcome": "inactive"}, {"molecule": "NS(=O)(=O)c1cc2c(cc1C(F)(F)F)NC(Cc1ccccc1)NS2(=O)=O", "note": "(stereo not drawn)", "outcome": "inactive"}, {"molecule": "COc1ccc(N=[N+]([O-])c2ccc(OC)cc2)cc1", "outcome": "inactive"}, {"molecule": "C(=C(c1ccccc1)c1ccccc1)c1ccccc1", "outcome": "inactive"}, {"molecule": "CO[Si](CCCNCCC[Si](OC)(OC)OC)(OC)OC", "outcome": "inactive"}, {"molecule": "CC(C=O)Cc1ccc(C(C)C)cc1", "note": "(stereo not drawn)", "outcome": "inactive"}, {"molecule": "CCCCc1ccc2cccc(S(=O)(=O)O)c2c1", "outcome": "inactive"}, {"molecule": "O=C(O)Cc1cc(I)c(Oc2cc(I)c(O)c(I)c2)c(I)c1", "outcome": "inactive"}, {"molecule": "C=C(C)[C@H]1CC=C(C)CC1", "outcome": "inactive"}, {"molecule": "COC(=O)C1=C(C)NC(C)=C(C(=O)OCC(C)=O)C1c1ccccc1[N+](=O)[O-]", "note": "(stereo not drawn)", "outcome": "inactive"}, {"molecule": "N#CCN(CC#N)CCN(CC#N)CC#N", "outcome": "inactive"}, {"molecule": "C[N+](C)(C)CC[N+]1(C)Cc2c(Cl)c(Cl)c(Cl)c(Cl)c2C1", "outcome": "inactive"}, {"molecule": "CC(C)c1cccc(C(C)C)c1N", "outcome": "inactive"}, {"molecule": "C1C2OC2C2C1C1CC2C2OC12", "note": "(stereo not drawn)", "outcome": "inactive"}, {"molecule": "NC1CCN(c2cccc(Cl)n2)CC1", "outcome": "inactive"}, {"molecule": "COC(=O)CCCCCCCCC(=O)OC", "outcome": "inactive"}, {"molecule": "COC(=O)c1ccc(C(=O)OC)c(C(=O)OC)c1", "outcome": "inactive"}]}, {"tested_on": "not listed separately", "assay": "qHTS assay to identify small molecule antagonists of the constitutive androstane receptor (CAR) signaling pathway - cell viability counter screen (AID 1224837); further: nearly all actives have a fitted effect of over 45% in size", "conditions": "HepG2-CYP2B6-hCAR viability, CellTiter-Fluor, 23 h, co-treated with 50 nM CITCO; series mostly up to 92.4 µM", "outline": "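In quantitative HTS format, compounds at 15 concentrations were applied to HepG2 cells double-transfected with hCAR and CYP2B6-2.2kb under 50 nM CITCO stimulation; live-cell protease activity was read after 23 hr via CellTiter-Fluor.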", "values": [{"molecule": "Cn1cnc2c(=O)[nH]c(N)nc21", "outcome": "inactive"}, {"molecule": "N#CCc1ccccc1[N+](=O)[O-]", "outcome": "inactive"}, {"molecule": "CN(C)CCOC(c1ccc(Cl)cc1)c1ccccn1", "note": "(stereo not drawn)", "outcome": "inactive"}, {"molecule": "NC(=S)Nc1cccc2ccccc12", "activity change, negative = cytotoxicity": "-0.426% [at 8.39 µM] (inactive)"}, {"molecule": "CC(C)[N+](C)(C)CC(O)COc1cccc2ccccc12", "note": "(stereo not drawn)", "outcome": "inactive"}, {"molecule": "Cc1ccccc1Br", "outcome": "inactive"}, {"molecule": "COc1cccc(OC)c1", "outcome": "inactive"}, {"molecule": "CCCc1ccc(N)cc1", "outcome": "inactive"}, {"molecule": "C=C(C)C(=O)NCCC[N+](C)(C)C", "outcome": "inactive"}, {"molecule": "Cc1ccc(N)cc1[N+](=O)[O-]", "outcome": "inactive"}, {"molecule": "Nc1cc(N)cc(C(=O)O)c1", "outcome": "inactive"}, {"molecule": "CC(CCO)CCCC(C)(C)O", "note": "(stereo not drawn)", "outcome": "inactive"}, {"molecule": "c1ccc2cnncc2c1", "outcome": "inactive"}, {"molecule": "CCCCCC[C@@H](CCC)C(=O)O", "outcome": "inactive"}, {"molecule": "CCCCOCC(C)OCC(C)O", "note": "(stereo not drawn)", "outcome": "inactive"}, {"molecule": "O=C(O)/C=C/c1ccc(/C=C/C(=O)O)cc1", "outcome": "inactive"}, {"molecule": "CCC(=O)c1cccc(Cl)c1", "outcome": "inactive"}, {"molecule": "CC(C)=CC(=O)O", "outcome": "inactive"}, {"molecule": "NS(=O)(=O)c1cc2c(cc1C(F)(F)F)NC(Cc1ccccc1)NS2(=O)=O", "note": "(stereo not drawn)", "outcome": "inactive"}, {"molecule": "COc1ccc(N=[N+]([O-])c2ccc(OC)cc2)cc1", "outcome": "inactive"}, {"molecule": "C(=C(c1ccccc1)c1ccccc1)c1ccccc1", "outcome": "inactive"}, {"molecule": "CO[Si](CCCNCCC[Si](OC)(OC)OC)(OC)OC", "outcome": "inactive"}, {"molecule": "CC(C=O)Cc1ccc(C(C)C)cc1", "note": "(stereo not drawn)", "outcome": "inactive"}, {"molecule": "CCCCc1ccc2cccc(S(=O)(=O)O)c2c1", "outcome": "inactive"}, {"molecule": "CCC(C)(C)C1CCC(OC)CC1", "note": "(stereo not drawn)", "outcome": "inactive"}, {"molecule": "O=C(O)Cc1cc(I)c(Oc2cc(I)c(O)c(I)c2)c(I)c1", "outcome": "inactive"}, {"molecule": "C=C(C)[C@H]1CC=C(C)CC1", "outcome": "inactive"}, {"molecule": "COC(=O)C1=C(C)NC(C)=C(C(=O)OCC(C)=O)C1c1ccccc1[N+](=O)[O-]", "note": "(stereo not drawn)", "outcome": "inactive"}, {"molecule": "N#CCN(CC#N)CCN(CC#N)CC#N", "outcome": "inactive"}, {"molecule": "C[N+](C)(C)CC[N+]1(C)Cc2c(Cl)c(Cl)c(Cl)c(Cl)c2C1", "outcome": "inactive"}, {"molecule": "C=CC(=O)N1CCOCC1", "outcome": "inactive"}, {"molecule": "CC(C)c1cccc(C(C)C)c1N", "outcome": "inactive"}, {"molecule": "C1C2OC2C2C1C1CC2C2OC12", "note": "(stereo not drawn)", "outcome": "inactive"}, {"molecule": "NC1CCN(c2cccc(Cl)n2)CC1", "outcome": "inactive"}, {"molecule": "COC(=O)CCCCCCCCC(=O)OC", "outcome": "inactive"}, {"molecule": "COC(=O)c1ccc(C(=O)OC)c(C(=O)OC)c1", "outcome": "inactive"}, {"molecule": "OCCCCCCO", "outcome": "inactive"}, {"molecule": "CC(=O)c1ccc(C)cc1", "outcome": "inactive"}]}, {"molecular_target": "Nuclear receptor subfamily 1 group I member 3 (Homo sapiens) (UniProt Q14994)", "sequence (Q14994 whole entry, looked up)": "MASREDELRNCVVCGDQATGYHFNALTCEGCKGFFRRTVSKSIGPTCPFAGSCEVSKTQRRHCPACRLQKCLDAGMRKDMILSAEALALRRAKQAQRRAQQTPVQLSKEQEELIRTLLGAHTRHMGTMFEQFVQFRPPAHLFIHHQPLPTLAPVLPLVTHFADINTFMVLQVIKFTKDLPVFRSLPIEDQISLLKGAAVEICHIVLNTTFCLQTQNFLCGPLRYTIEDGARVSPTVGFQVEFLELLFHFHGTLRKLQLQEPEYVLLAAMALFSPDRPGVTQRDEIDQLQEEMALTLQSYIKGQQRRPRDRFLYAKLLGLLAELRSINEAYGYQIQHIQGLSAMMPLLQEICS", "assay": "qHTS assay to identify small molecule antagonists of the constitutive androstane receptor (CAR) signaling pathway (AID 1224838); further: nearly all actives have a fitted effect of over 40% in size; further: potency means the concentration at half of the fitted maximal effect", "conditions": "HepG2-CYP2B6-hCAR luciferase, CITCO-stimulated, 24 h; series mostly up to 92.4 µM", "outline": "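CITCO-stimulated (50 nM final) HepG2 cells stably transfected with hCAR and CYP2B6-2.2kb luciferase were exposed to compounds at 15 concentrations for 24 h at 37 C/5% CO2. A luciferase reagent was added and luminescence recorded after 30 min.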", "values": [{"molecule": "Cn1cnc2c(=O)[nH]c(N)nc21", "Potency": "inactive"}, {"molecule": "N#CCc1ccccc1[N+](=O)[O-]", "Potency": "inactive"}, {"molecule": "CN(C)CCOC(c1ccc(Cl)cc1)c1ccccn1", "note": "(stereo not drawn)", "Potency": "inactive"}, {"molecule": "NC(=S)Nc1cccc2ccccc12", "activity, negative = inhibition": "3.74% [at 8.39 µM] (inactive)"}, {"molecule": "CC(C)[N+](C)(C)CC(O)COc1cccc2ccccc12", "note": "(stereo not drawn)", "Potency": "inactive"}, {"molecule": "Cc1ccccc1Br", "Potency": "inactive"}, {"molecule": "COc1cccc(OC)c1", "Potency": "inactive"}, {"molecule": "CCCc1ccc(N)cc1", "Potency": "inactive"}, {"molecule": "C=C(C)C(=O)NCCC[N+](C)(C)C", "Potency": "inactive"}, {"molecule": "Cc1ccc(N)cc1[N+](=O)[O-]", "Potency": "inactive"}, {"molecule": "CC(CCO)CCCC(C)(C)O", "note": "(stereo not drawn)", "Potency": "27.3 µM (active)"}, {"molecule": "CCCCCC[C@@H](CCC)C(=O)O", "Potency": "inactive"}, {"molecule": "CCCCOCC(C)OCC(C)O", "note": "(stereo not drawn)", "Potency": "inactive"}, {"molecule": "O=C(O)/C=C/c1ccc(/C=C/C(=O)O)cc1", "Potency": "inactive"}, {"molecule": "CC(C)=CC(=O)O", "Potency": "inactive"}, {"molecule": "NS(=O)(=O)c1cc2c(cc1C(F)(F)F)NC(Cc1ccccc1)NS2(=O)=O", "note": "(stereo not drawn)", "Potency": "inactive"}, {"molecule": "COc1ccc(N=[N+]([O-])c2ccc(OC)cc2)cc1", "Potency": "inactive"}, {"molecule": "C(=C(c1ccccc1)c1ccccc1)c1ccccc1", "Potency": "inactive"}, {"molecule": "CO[Si](CCCNCCC[Si](OC)(OC)OC)(OC)OC", "Potency": "inactive"}, {"molecule": "CC(C=O)Cc1ccc(C(C)C)cc1", "note": "(stereo not drawn)", "Potency": "inactive"}, {"molecule": "CCCCc1ccc2cccc(S(=O)(=O)O)c2c1", "Potency": "inactive"}, {"molecule": "CCC(C)(C)C1CCC(OC)CC1", "note": "(stereo not drawn)", "Potency": "inactive"}, {"molecule": "O=C(O)Cc1cc(I)c(Oc2cc(I)c(O)c(I)c2)c(I)c1", "Potency": "inactive"}, {"molecule": "C=C(C)[C@H]1CC=C(C)CC1", "Potency": "inactive"}, {"molecule": "COC(=O)C1=C(C)NC(C)=C(C(=O)OCC(C)=O)C1c1ccccc1[N+](=O)[O-]", "note": "(stereo not drawn)", "Potency": "inactive"}, {"molecule": "N#CCN(CC#N)CCN(CC#N)CC#N", "Potency": "inactive"}, {"molecule": "C=CC(=O)N1CCOCC1", "Potency": "inactive"}, {"molecule": "CC(C)c1cccc(C(C)C)c1N", "Potency": "inactive"}, {"molecule": "C1C2OC2C2C1C1CC2C2OC12", "note": "(stereo not drawn)", "Potency": "inactive"}, {"molecule": "NC1CCN(c2cccc(Cl)n2)CC1", "Potency": "inactive"}, {"molecule": "COC(=O)c1ccc(C(=O)OC)c(C(=O)OC)c1", "Potency": "inactive"}, {"molecule": "OCCCCCCO", "Potency": "inactive"}, {"molecule": "CC(=O)c1ccc(C)cc1", "Potency": "inactive"}]}]}
